Compounds without any hit were thinned out: in the full panel of roughly 83,000, 20% have a hit.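 96-well plates, one dose, 48 hours. Percent growth reported; active if below 10.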 Values without a mark were called inactive. Activity calls are given as the source filed them.

What all share (experiment): NCI-60 one-dose screen, 48 h (100 = growth as untreated, 0 = no growth, -100 = all killed)
Common to all, as to settings: 10 µM unless noted

Experiment [1] has as its system T-47D breast.
Experiment [2] relates to BT-549 breast.
The subject of experiment [3] is MDA-MB-435 melanoma.
For experiment [4], the system named is SW-620 colon.
For experiment [5], the system named is MCF7 breast.
Experiment [6] relates to HCT-116 colon.
Experiment [7] concerns HCC-2998 colon.
In experiment [8] the test system is KM12 colon.

For the compound `CC(C)(C)C(=O)/C=c1/[nH]c(=O)/c(=C/c2ccccc2O)s1`, the growth in experiment [1] is 41.3%; in experiment [2] it was 71.8%; in experiment [3], -25.9% (active); in experiment [4], 34%; in experiment [5], 28.1%; in experiment [6], 21.2%. The growth in experiment [7] is 77.6%; in experiment [8], 29.9%.

Consider `COc1ccc(Cl)cc1NC(=O)c1cc2c([nH]1)-c1nc(NC(=O)C(C)(C)C)sc1CC2`, for which the growth in experiment [1] is 71.3%; in experiment [2], 71.7%; in experiment [3] it was 91%; in experiment [4], 62.6%; in experiment [5], 52.1%; in experiment [6], 12.4%. Besides, the growth in experiment [7] was 96.5%; in experiment [8], 83.2%.

For the compound `CCCCCCCC(=O)SCC/C=C/[C@@H]1CC(=O)NCc2nc(cs2)C2=N[C@@](C)(CS2)C(=O)N[C@@H](C(C)C)C(=O)N1`, the growth in experiment [1] is -25.6% (active); in experiment [2], 40.1%; in experiment [3], 6.04% (active); in experiment [4] it was 26.9%; in experiment [5], 13.2%; in experiment [6], -30.3% (active). The growth in experiment [7] was -6.96% (active); in experiment [8], 8.82% (active).

With `c1ccc(-c2nc3sc(C(c4ccccc4)c4ccccc4)nn3c2-c2ccccc2)cc1`, the growth in experiment [1] was 92.6%; in experiment [2] it was 96%; in experiment [3], 98.9%; in experiment [4] it was 91.6%; in experiment [5], 90.8%; in experiment [6], 84%. Further, the growth was 109% in experiment [7] and 96.1% in experiment [8].

As for `O=C(Nc1ccc(-n2ccc3c(NC(=O)c4ccccc4)ncnc32)cc1)Nc1ccc(Cl)c(C(F)(F)F)c1`, the growth is 12% in experiment [1]; 56% in experiment [2]; 7.71% (active) in experiment [3]; 12.6% in experiment [4]; -51.3% (active) in experiment [5]; -77.6% (active) in experiment [6]. The growth in experiment [7] is 30.8%; in experiment [8], -25.4% (active).

With `Cl[C@@H]1CCO[C@H](c2cc3ccccc3c3ccccc23)C1`, the growth was 99.5% in experiment [1]; 87.4% in experiment [2]; 101% in experiment [3]; 95.4% in experiment [4]; 97.5% in experiment [5]; 90.3% in experiment [6]. Also, the results for the growth in experiment [7] and in experiment [8] were 94.8% and 100%, respectively.

On to `CCc1c(C)c2cc(-n3c(-c4ccc(OC)cc4)csc3=N)c(O)c(C)c2oc1=O`, for which the growth is -0.0975% (active) in experiment [1]; 5.21% (active) in experiment [2]; 0.357% (active) in experiment [3]; 22.9% in experiment [4]; 9.39% (active) in experiment [5]; 8.8% (active) in experiment [6]. The growth in experiment [7] is 36.2%; in experiment [8], 12.7%.

Take `O=C(COc1ccc(Cl)cc1)N1CCN(Cc2ccc3c(c2)OCO3)CC1`: the growth was 78.2% in experiment [1]; 98.3% in experiment [2]; 101% in experiment [3]; 97% in experiment [4]; 103% in experiment [5]; 102% in experiment [6]. Moreover, the values for the growth in experiment [7] and in experiment [8] were 99.9% and 102%, respectively.

Take `CC(=O)c1cc2c(N)c(C(=O)Nc3cccc(Cl)c3)sc2nc1C`: the growth is 83.6% in experiment [1]; 75.5% in experiment [2]; 2.38% (active) in experiment [3]; 98.2% in experiment [4]; 74% in experiment [5]; 102% in experiment [6]. Further, the growth in experiment [7] was 85.3%; in experiment [8], 84.1%.

On to `COc1ccc(-c2ccc(NC(=O)Nc3cccc(C(F)(F)F)c3)c(C)n2)cc1`, for which the growth in experiment [1] was 26.5%; in experiment [2], 66.4%; in experiment [3], 69.6%; in experiment [4] it was 81%; in experiment [5], 41.5%; in experiment [6], 26.9%. The growth in experiment [7] is 81.1%; in experiment [8], 45.6%.

Take `CC1(C)N=C(N)N=C(N)N1c1cccc(CCCCc2ccccc2)c1`: the growth in experiment [1] is 18.1%; in experiment [2], -35.1% (active); in experiment [3], -0.215% (active); in experiment [4], 25.3%; in experiment [5] it was 3.82% (active); in experiment [6], 2.07% (active). The growth is -9.45% (active) in experiment [7] and -42.8% (active) in experiment [8].

`O=S1(=O)N(CCNc2nccc(-c3c(-c4cccc(O)c4)nc4sccn34)n2)CCN1Cc1ccccc1`: the growth was 50.8% in experiment [1]; 69.9% in experiment [2]; 45.9% in experiment [3]; 74.4% in experiment [4]; 59.5% in experiment [5]; 45.9% in experiment [6]. Besides, the growth in experiment [7] is 109%; in experiment [8], 47.6%.

Turning to `COc1cc(C(=O)N2CCN(C(=O)c3cc(OC)c(OCc4ccccc4)cc3N)CC2)c(N)cc1OCc1ccccc1`, the growth in experiment [1] was 114%; in experiment [2], 101%; in experiment [3] it was 127%; in experiment [4] it was 119%; in experiment [5], 89.5%; in experiment [6] it was 104%. The growth is 102% in experiment [7] and 109% in experiment [8].

For `COc1ccc(/C=N/C2=NNC(C)(c3ccccc3O)N2C(Cc2c[nH]c3ccccc23)C(=O)O)cc1` (stereo not given), the growth in experiment [1] was 12.9%; in experiment [2], 21.6%; in experiment [3] it was 3.69% (active); in experiment [4], 17.2%; in experiment [5] it was 13.1%; in experiment [6] it was 10.8%. Further, the growth in experiment [7] was 47.7%; in experiment [8] it was 13.1%.

In the case of `CNCCCOc1c(Br)cc(CCNC(=O)/C(Cc2cc(Br)c(OC)c(Br)c2)=N/O)cc1Br`, the growth in experiment [1] is -27.5% (active); in experiment [2] it was 48%; in experiment [3], -59.6% (active); in experiment [4], -47.1% (active); in experiment [5], -40.3% (active); in experiment [6], -91.6% (active). Besides, the growth in experiment [7] is -49.5% (active); in experiment [8], -1.14% (active).

(Values after PubChem BioAssay (NCI).)
